Source: PubChem BioAssay AID1117319 (Southern Research Institute, 2015)
“And” between values parts separate entries of the source, which are not always exact repeats. Equal values may be shown once. About 1,500 (0.58%) of roughly 260,000 compounds were called active. Roughly 5% stayed inconclusive and do not appear here.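 Rule for the calls: active = inhibition above a set limit at one or more doses, reproduced on every date tested; inconclusive = results disagree between test dates, or hit never tested in dose response; inactive = the rest.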 The list is a sample of the results. Results with a measured potency or affinity are listed apart.

Target: Virion infectivity factor (Human immunodeficiency virus type 1 group M subtype B (isolate BH10)) + Virion infectivity factor (Human immunodeficiency virus type 1 group M subtype B (isolate BRU/LAI)) + Virion infectivity factor (Human immunodeficiency virus type 1 group M subtype B (isolate PCV12)) + Virion infectivity factor (Human immunodeficiency virus type 1 group M subtype B (isolate HXB2)) + DNA dC->dU-editing enzyme APOBEC-3G (Homo sapiens) (UniProt P69720+P69721+P69722+P69723+Q9HC16)
Experiment: HIV-1 Vif–A3G interaction blockers – biochemical, TR-FRET, GST-Vif 1-94, biotin-A3G peptide, dose response retest, primary screen (AID 1117319);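 note: Vif residues 1-94 fused to GST binding biotinylated APOBEC3G peptide 110-148; 0% = full assay without inhibitor and 100% = GST in place of GST-Vif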
Details: TR-FRET GST-Vif / biotin-A3G peptide binding; stronger effect = higher value

inhibition, inactive:
CCc1ccccc1NC1=NCC(=O)N1Cc1ccc(OC)cc1 -4.85%, CCCCCC(O)(c1ccc(OCC)cc1)C(CN1CCOCC1)c1ccccc1 (stereo not drawn) -5.23%, COc1cccc(NC(=O)CN2C(=O)COc3ccc(S(=O)(=O)N4CCC(C)CC4)cc32)c1 -1.2%, OCCC1CN(Cc2cccc3nonc23)CCN1Cc1ccsc1 (stereo not drawn) 21.2%, CC(C)CCNC(=O)C(c1ccco1)N(CC1CCCO1)C(=O)Cn1nnc2ccccc21 (stereo not drawn) 18.9%, COc1ccc(CN2C=C3C(=O)C(C)(OC(=O)C4CCCC4)C(=O)C=C3C=C2c2ccsc2)cc1 (stereo not drawn) 31%, COC/C=C/C1=CC2=CC(=O)C(C)(OC(=O)c3cnc4ccccc4n3)C(=O)C2=CN1C(CO)CO (stereo not drawn) 19.5%, CC1(OC(=O)C2CCCC2)C(=O)C=C2C=C(c3ccsc3)N(CCCCO)C=C2C1=O (stereo not drawn) 21.2%, C=CCN1C=C2C(=O)C(C)(OC(=O)C3CCCC3)C(=O)C=C2C=C1c1ccsc1 (stereo not drawn) 22.2%, COC(=O)CCC(=O)OC1(C)C(=O)C=C2C=C(C3CC3)N(c3ccccc3)C=C2C1=O (stereo not drawn) 21.6%, CCCCC1=CC2=CC(=O)C(C)(OC(=O)CC)C(=O)C2=CN1C1CCCCC1 (stereo not drawn) 18.3%, CCOC(=O)C1=C(COC(=O)Cc2ccccc2)NC(=O)NC1C (stereo not drawn) 2.89%, CCCS(=O)(=O)c1nc(S(=O)(=O)c2ccc(C)cc2)c(N2CCCC2)s1 -10.9%, O=C1C2CC=CCC2C(=O)N1c1ncn[nH]1 (stereo not drawn) 0.84%, COc1cccc(OC)c1C(=O)Nc1ccccc1NC(=O)c1c(OC)cccc1OC -6.67%, O=[N+]([O-])c1ccc(/C=N/n2cn[nH]c2=S)cc1 0.85%, O=S(=O)(NC1CC1)c1ccc(S(=O)(=O)N2CCc3ccccc32)cc1 18.3%, COc1cc2c(cc1OC)C1c3ccc(OC)c(OC)c3OCC1(O)C2 (stereo not drawn) -4.73%, CCN(CC(=O)Nc1ccc(OC)cc1)C(=O)c1ccc2c(=O)n3c(nc2c1)CCC3 -5.14%, CC1CNC(=S)N(c2ccc(F)cc2)C1=O (stereo not drawn) -6.26%, O=C1/C(=C\c2cccnc2)SC(=S)N1c1ccc(F)cc1 1.49%, CN(C)/C=C1\NC(=S)N(c2ccccc2)C1=O -8.51%, O=C1C(Cc2ccccc2)NC(=S)N1c1ccccc1 (stereo not drawn) -3.85%, CCOc1cccc(/C=C2\NC(=S)N(c3ccccc3)C2=O)c1O 8.76%, O=C1/C(=C/c2ccco2)N=C(N2CCCCC2)N1c1ccccc1 23.7%, Cc1ccc2c(C)c(C(=O)NCCc3ccco3)oc2c1C -1.77%, CN(CC(=O)Nc1ccc(Cl)c(C(F)(F)F)c1)C(=O)c1cc(=O)[nH]c2ccccc12 1.56%, Cc1ccc(C(=O)CCC(=O)Nc2ccc(C)cn2)cc1 -9.87%, Cc1ccnc(NC(=O)CCC(=O)N(CC(=O)NCc2ccccc2)c2ccc3c(c2)OCO3)c1 12.1%, Cc1cc(C)nc(SCc2cc(=O)c(OC(=O)c3ccc(Cl)c([N+](=O)[O-])c3)co2)n1 31.3%, CN(c1ccc(C(=O)Nc2ccc(Cl)cn2)cc1)S(=O)(=O)c1ccccc1 18.3%, CN(C1=C(NC(=O)c2ccccc2)C(=O)c2ccccc2C1=O)C1CCS(=O)(=O)C1 (stereo not drawn) 23.9%, Fc1cccc(NC(=S)N2CCCCC2)c1 1.92%, Cc1ccc(CC(NC(=O)c2ccccc2)C(=O)N2CCCC2C(=O)O)cc1 (stereo not drawn) -0.14%, O=C(O/N=C1\CCS(=O)(=O)c2sccc21)C1CC1 -8.69%, Nc1c(Cl)cc2c(c1Oc1ccccc1)C(=O)c1ccccc1C2=O 7.9%, O=C1C(Cl)=C(NCCc2ccccc2)C(=O)c2ccccc21 14.2%, Cc1ccc(NS(=O)(=O)c2ccc(C(=O)N3CCCC(C(F)(F)F)C3)cc2)cc1 (stereo not drawn) -6.68%, O=C1/C(=C/c2ccccn2)SC(=S)N1c1cccc(O)c1 1.67%, O=C(COc1ccccc1F)Nc1ccc2[nH]c(=O)[nH]c2c1 -2.63%, COC(=O)c1cc(NC(=O)c2cc(-c3ccc(Cl)cc3)oc2C(F)(F)F)ccc1N1CCOCC1 -11.7%, CC(C)C(NC(=O)/C(=C/c1ccco1)NC(=O)c1ccc(Br)o1)C(=O)O (stereo not drawn) 25.7%, CSCCC(NC(=O)/C(=C/c1ccco1)NC(=O)c1ccc(Br)o1)C(=O)O (stereo not drawn) 13.7%, COc1cc(/C(O)=C(\C#N)c2nc3ccccc3[nH]2)cc(OC)c1OC 3.24%, Cc1ccc(Cl)cc1N1CCN(C(=O)COc2ccc(S(=O)(=O)NC(C)C)cc2)CC1 6.57%, O=C(COc1ccc2c(c1)CCC2)N1CCN(c2ccc(F)cc2)CC1 4.96%, Cc1cc(C)n(CC(O)COc2ccccc2[N+](=O)[O-])n1 (stereo not drawn) 10.6%, COc1ccc(C2C(C#N)=C(N)Oc3c2oc(CO)cc3=O)cc1 (stereo not drawn) -2.28%, N#CC1=C(N)Oc2c(oc(CO)cc2=O)C1c1cccs1 (stereo not drawn) 26.6%, O=C(OCC(=O)N1CCc2ccccc21)c1ccccn1 -3.08%, Cc1ccc(S(=O)(=O)N2CCOCC2)cc1C(=O)NC1CCCCC1 1.31%, CCOC(=O)c1sc2nc(CC(=O)OC)nc(NCc3ccc(Cl)cc3)c2c1C -0.39% and -4.73%, CCOC(=O)c1sc2nc(CC(=O)OC)nc(NCc3ccc(F)cc3)c2c1C -3.02%, CC(Oc1cccc(Cl)c1)C(=O)NNC(=O)c1cccnc1 (stereo not drawn) -4.59%, COC(=O)c1ccc(C(=O)OC)c(=O)[nH]1 0.04%, COC(=O)c1ccc(N)cc1O -0.17%, Cc1nc2nc(-c3ccccc3)[nH]n2c(=O)c1C 21.8%, Cn1c(=O)c2c(-c3ccccc3)n(Cc3ccccn3)cc2n(C)c1=O -0.87%
